A selection: hits, their analogues and other compounds. The true share with any hit is near 4.8%.
Rev-erbA mod = modulates human Rev-erb alpha binding to DNA. P20393. Rev-erbα–FITC-DNA binding, fluorescence polarization, 90 min. activity, % at 10 µM. 370,000 compounds, 0.79% hits. AID 1259318;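 active = activity above about 14%, limit read from the data; passing the limit was not always enough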
Target sequence (P20393 whole entry, looked up): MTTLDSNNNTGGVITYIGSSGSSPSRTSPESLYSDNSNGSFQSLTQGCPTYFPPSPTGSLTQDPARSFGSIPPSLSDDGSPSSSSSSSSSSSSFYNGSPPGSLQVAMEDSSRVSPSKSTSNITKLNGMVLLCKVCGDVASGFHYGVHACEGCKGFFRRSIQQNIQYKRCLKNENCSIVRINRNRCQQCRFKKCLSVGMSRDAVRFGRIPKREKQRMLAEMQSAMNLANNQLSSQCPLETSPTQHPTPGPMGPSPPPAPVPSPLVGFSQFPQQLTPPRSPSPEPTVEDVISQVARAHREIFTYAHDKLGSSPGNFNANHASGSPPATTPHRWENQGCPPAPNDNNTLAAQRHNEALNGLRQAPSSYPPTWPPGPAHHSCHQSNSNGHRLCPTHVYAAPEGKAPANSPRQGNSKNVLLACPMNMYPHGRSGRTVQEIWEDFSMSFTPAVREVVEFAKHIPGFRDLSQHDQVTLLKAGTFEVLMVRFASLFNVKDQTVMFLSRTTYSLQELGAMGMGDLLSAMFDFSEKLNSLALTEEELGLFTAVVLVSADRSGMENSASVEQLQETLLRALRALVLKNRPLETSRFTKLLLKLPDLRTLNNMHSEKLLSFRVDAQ
ssDAF12 agonist = activates DAF-12 receptor from parasite S. stercoralis; HEK293 ssDAF-12/GRIP1 lit1-tk-luc reporter, luminescence; % of 3 µM dafachronic acid response; activation, % at 6.8 µM; 370,000 compounds, 1% hits;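 active = activation above the mean over all tested compounds plus 3 SD, cut at about 0.9% in these data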
DAX1 inh-1 = inhibitors of human orphan nuclear receptor DAX1 (NR0B1) | P51843 | HEK293 Gal4-DAX1 luciferase reporter, luminescence | inhibition, % at 6.75 µM | 340,000 compounds, 0.99% hits | AID 504766;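 active = inhibition above the mean over all tested compounds plus 3 SD, cut at about 4.2% in these data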;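 also: inhibition shows as a rise in luminescence from relieved DAX1 repression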
hcDAF-12 act = H. contortus DAF-12 activation, primary screen; HEK293 hcDAF-12 lit1-tk-luc reporter, luminescence; 0% DMSO, 100% Δ7-dafachronic acid; activation, % at 6.8 µM; 370,000 compounds, 1.4% hits;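 active = activation above the mean of all tested compounds plus 3 SD, cut at about 5.5% in these data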
hgDAF-12 ag = hgDAF-12 agonism, primary luciferase screen. HEK293 GAL4-hgDAF12 UAS-luciferase reporter, agonist luminescence; normalized to butyrate control. activation, % at 6.8 µM. 370,000 compounds, 1.8% hits;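 active = activation above a cutoff set at the mean of all screened compounds plus 3 SD, cut at about 10% in these data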
DAX1 inh-2 = inhibitors of DAX1 repression of SF-1 activated StAR promoter; HEK293T StAR-luciferase reporter, SF-1/DAX-1 repression relief; 370,000 compounds, 1.1% hits; inhibition, % at 6.8 µM;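 active = inhibition above the mean over all tested compounds plus 3 SD, cut at about 3.6% in these data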;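 also: higher inhibition means more luminescence from relief of DAX-1 repression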
hgDAF12 ag = hgDAF-12 agonism, confirmation assay | shares compounds with hgDAF-12 ag | HEK293 GAL4-hgDAF12 luciferase reporter, agonist mode; percent of butyrate response | activation, % at 6.8 µM | 3,300 compounds, 80% hits;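 active = mean activation over triplicate wells above the hit cutoff derived from the earlier primary screen, cut at about 11% in these data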
LXRb DAF12 ctr = counter-screen for DAF-12 agonists: agonists of human LXR-beta. shares compounds with hgDAF-12 ag. HEK293 Gal4-LXR luciferase reporter, 24 h. activation, % at 6.8 µM. 3,300 tested, under 10 active;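 active = mean activation of the triplicate above a set limit carried over from the primary screen, none filed active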
Rev-erbA confirm = confirmation of modulators of human Rev-erb alpha DNA binding | shares compounds with Rev-erbA mod | Rev-erb alpha FITC-DNA binding, fluorescence polarization, 90 min | activation, % at 25 µM | 3,000 compounds, 61% hits;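 active = activation at or above a set limit, or at least 3 SD above the negative control mean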
RORg counter = RORgamma DNA-binding activity, dose-response counter-screen; shares compounds with Rev-erbA mod; purified RORgamma protein-FITC-DNA binding, fluorescence polarization; IC50, µM; 910 compounds, 8% hits;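 active = Compounds whose fitted half-maximal concentration for disrupting protein-DNA binding is below 10 micromolar; the record names Rev-erb in its text, so the target is in doubt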
Of the large screens only hits and unclear results are named; the others gave an inactive call (follow-up assays come after a bar, where shown).

COC(=O)[C@]1(CNC(=O)c2cc(F)ccc2F)CC(=O)N(C)[C@@H]1c1ccccc1	none (no result: DAX1 inh-1)
Cc1ccc(C2(C(F)(F)F)NC(=O)N3C(=C2C#N)Nc2ccccc23)cc1 (stereo not drawn)	Rev-erbA mod 33.5 | Rev-erbA confirm 32.3 | RORg counter inactive
CCOC(=O)CSc1nc2cc3c(cc2cc1C#N)OCCO3	Rev-erbA mod 75, DAX1 inh-1 12, hgDAF-12 ag 17 | hgDAF12 ag 12 | LXRb DAF12 ctr inactive | Rev-erbA confirm 31 | RORg counter 0.66
CC1(C)CC2CN(Cc3ccccc3)S(=O)(=O)N2C1 (stereo not drawn)	none (no result: DAX1 inh-1, DAX1 inh-2)
CCc1nnc(NC(=O)CSc2ncnc3c2oc2ccccc23)s1	Rev-erbA mod 98 | Rev-erbA confirm 21
Cn1c(-c2ccsc2)c(-c2cccs2)c2cc(-c3ccc4cc[nH]c4c3)ccc21	none
COc1ccc(-c2nc(N)ncc2Oc2ccccc2Br)c(O)c1	Rev-erbA mod 104 | Rev-erbA confirm 81 | RORg counter inactive
O=C(CSc1nnc(-c2cccnc2)n1-c1ccccc1)Nc1ccc2c(c1)OCCO2	none (no result: DAX1 inh-1)
CC1CCCCN1C(=O)COC(=O)c1cc(-c2cccs2)nn1-c1ccccc1 (stereo not drawn)	none
CCCCCNC(=O)C(=O)C1C(=O)Nc2ccccc21 (stereo not drawn)	none
Cc1cccnc1N=O	none (no result: DAX1 inh-1)
Fc1ccc2nc(Nc3nc4cc5c(cc4s3)OCCO5)sc2c1	Rev-erbA mod 32, ssDAF12 agonist 1.5, hgDAF-12 ag 15, DAX1 inh-2 4.2 | hgDAF12 ag inactive | LXRb DAF12 ctr inactive | Rev-erbA confirm 39 | RORg counter inactive
COc1ccc(/C=C2\SC(=O)N(CCC(=O)Nc3ccccc3)C2=O)cc1OC	Rev-erbA mod 32.3 | Rev-erbA confirm 33.6 | RORg counter inactive
CCc1nnc(NC(=O)CSc2nc3cc4c(cc3cc2C)OCCO4)s1	Rev-erbA mod 46.8 | Rev-erbA confirm 46.9 | RORg counter inactive
CCNc1nc(N)c([N+](=O)[O-])c(Nc2cccc(Cl)c2)n1	none (no result: DAX1 inh-1, DAX1 inh-2)
C#CCNC(=O)C[C@H]1C[C@@]2(C(=O)OC)C(=C[C@H](C(C)(C)C)O[C@@H]2C)N(CCC2=CCCCC2)C1=O	none (no result: DAX1 inh-1)
O=C(Cn1c(=O)c(=O)n(Cc2ccccc2)c2ccc(Cl)cc21)Nc1cccc(F)c1	Rev-erbA mod 44, hgDAF-12 ag 26 | hgDAF12 ag inactive | LXRb DAF12 ctr inactive | Rev-erbA confirm 24
COC(=O)[C@]12C[C@H](CC(=O)NCc3ccc(OC)c(OC)c3)C(=O)N(Cc3ccc(Cl)cc3Cl)C1=C[C@H](COCc1ccccc1)O[C@@H]2C	none (no result: DAX1 inh-1)
CC(=O)OCC1OC(n2c(-c3ccc(Cl)cc3)ccc(C#N)c2=S)C(OC(C)=O)C(OC(C)=O)C1OC(C)=O (stereo not drawn)	Rev-erbA mod 54.5 | Rev-erbA confirm 40.7 | RORg counter inactive
CCC1CCc2c(sc(NC(=O)c3cccnc3)c2C(N)=O)C1 (stereo not drawn)	Rev-erbA mod 26.7 | Rev-erbA confirm inactive
COC(=O)[C@]12C[C@H](CC(=O)N3CCN(C(=O)C4CC4)CC3)C(=O)N(Cc3cccc4ccccc34)C1=C[C@H](C(C)(C)C)O[C@@H]2C	none (no result: DAX1 inh-1)
Cc1nc(SCC(=O)Nc2ccc(F)cc2)c2oc3ccccc3c2n1	Rev-erbA mod 220.0 | Rev-erbA confirm 233.5 | RORg counter inactive
COc1ccc(-c2cc(=O)c3cc(C)ccc3[nH]2)cc1	hcDAF-12 act 5.7, hgDAF-12 ag 16 | hgDAF12 ag 16 | LXRb DAF12 ctr inactive
O=C(C1CCC(C(=O)N2CCc3ccccc32)CC1)N1CCc2ccccc21 (stereo not drawn)	none
CCOC(=O)CSc1nc2cc3c(cc2cc1C#N)OCO3	Rev-erbA mod 66, hgDAF-12 ag 14 | hgDAF12 ag 15 | LXRb DAF12 ctr inactive | Rev-erbA confirm 36 | RORg counter inactive
Oc1ccc(Br)cc1-c1cc(-c2ccco2)[nH]n1	none
CCOC(=O)Nc1ccc2c(COC(=O)CN(C)S(=O)(=O)c3ccc(C)cc3)cc(=O)oc2c1	Rev-erbA mod 46.0 | Rev-erbA confirm inactive
Cc1ccc(-c2cc(C(=O)N3CCCCCC3)no2)cc1	ssDAF12 agonist 1.3, hgDAF-12 ag 14 | hgDAF12 ag 21 | LXRb DAF12 ctr inactive
Oc1[nH]c2ccccc2c1N=Nc1nc2ccccc2s1	none
O=S1(=O)N[C@@H](Cc2ccccc2)COc2cc(NC3CC3)ccc21	none (no result: DAX1 inh-1)
COc1cc(OC)cc(-c2c(Sc3ccccc3)c3cc(-c4ccc(OC)c(F)c4)ccc3n2C)c1	Rev-erbA mod 21 (no result: DAX1 inh-1) | Rev-erbA confirm 37 | RORg counter inactive
O=C(c1ccccc1F)N1C(=O)c2cccc3cccc1c23	Rev-erbA mod 25 | Rev-erbA confirm inactive
CC(C)CC(NC(=O)OCc1ccccc1)C(=O)NCC(=O)NCC(=O)OCc1ccccc1 (stereo not drawn)	none (no result: DAX1 inh-1)
COc1ccc(OC)c2sc(NC(=O)c3ccc(Br)s3)nc12	none
CCN(CC)c1ccc(N=Nc2ncn[nH]2)cc1	Rev-erbA mod 26, hgDAF-12 ag 15 (no result: DAX1 inh-1) | hgDAF12 ag inactive | LXRb DAF12 ctr inactive | Rev-erbA confirm 26
c1csc(-c2nc(-c3ccc(-c4ccon4)s3)no2)c1	Rev-erbA mod 21, hgDAF-12 ag 17 | hgDAF12 ag 17 | LXRb DAF12 ctr inactive | Rev-erbA confirm inactive
O=C(CN1C(=O)CSCC1=O)Nc1ccc2c(c1)OCO2	none
C/C(=N\NC(=O)c1ccco1)c1ccc(NC(=O)c2ccccc2)cc1	hgDAF-12 ag 14 | hgDAF12 ag inactive | LXRb DAF12 ctr inactive
Cc1cccc(N2C(=O)CC(Sc3nc(-c4ccccc4)c4cc(Cl)ccc4n3)C2=O)c1 (stereo not drawn)	Rev-erbA mod 20.3 | Rev-erbA confirm inactive
NNc1nc2ccc(Cl)cc2s1	none
COC(=O)Nc1nc(-c2ccccc2)c(C(=O)c2ccc(Cl)cc2)s1	Rev-erbA mod 30 | Rev-erbA confirm 31
O[C@H](COc1ccc(OC(F)(F)F)cc1)CN1CCC(C(O)(c2ccccc2)c2ccccc2)CC1	none (no result: DAX1 inh-1)
CC(C)OP(=O)(O)C(C)NC(=O)OCc1ccccc1 (stereo not drawn)	none (no result: DAX1 inh-1)
O=C(Nc1ccc(Cl)cc1Cl)C1=Cc2ccccc2OC1	hgDAF-12 ag 14 | hgDAF12 ag 18 | LXRb DAF12 ctr inactive
Cc1cccc(NC(=O)CSc2nccn2Cc2ccco2)c1	hgDAF-12 ag 14, DAX1 inh-2 3.9 | hgDAF12 ag 13 | LXRb DAF12 ctr inactive

Bioassay records as filed in PubChem.
